Screening data: PubChem BioAssay, National Center for Advancing Translational Sciences (NCATS)
Sampled rows, rich in hits. Any-hit rate of the full collection: about 7.9%.
Marburg entry inh – inhibitors of Marburg virus binding or cell entry | Marburg virus pseudotyped entry inhibition, cell reporter | Potency, µM (highest dose often 37.8 µM), inactives show at the top dose activity change, negative = inhibition, usual class: inhibitors | 1.8% of 300,000 active | AID 540276; calls by dose curve; tested in HEK293 cells; note: potency is the fitted concentration of half-maximal effect
FMDV antiviral – blocks foot and mouth disease virus. FMDV antiviral cell-based qHTS. Potency, µM (doses to about 57.9 µM), inactives show at the highest dose activity change, negative = inhibition, usual class: inhibitors. 1.2% of 410,000 active. AID 1159524; calls by dose curve; tested in HEK293T cells; note: read-out not given here; potency is the fitted concentration of half-maximal effect; nearly all actives have a fitted effect of over 45% in size
LASV entry inh – inhibitors of Lassa virus binding or cell entry; 1.2% of 300,000 active; Potency, µM (top dose mostly 37.9 µM), for inactives: at the top dose activity change, negative = inhibition, usual class: inhibitors; Lassa virus pseudotype entry inhibition, cell reporter; AID 540256; calls by dose curve; tested in HEK293 cells; note: potency is the fitted concentration of half-maximal effect; nearly all actives have a fitted effect of over 50% in size
HCMV antiviral – human cytomegalovirus inhibition | HFF cells, HCMV-luciferase reporter, 72 h; active compounds read low | activity change, negative = inhibition, % at 57.5 µM | 4.5% of 410,000 active; in the data active = activity change below about -60%; inconclusive = no clear call, values can overlap the other calls; inactive = above about -39%
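Steps: HFFs plated, 16 h 37C; compounds added; HCMV-luciferase added to MOI 1 PFU/cell; 72 h 37C; OneGlo reagent, 5 min room temperature; luminescence read, normalized to controls.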
HCV inh – inhibitors of hepatitis C virus infection. Huh7.5.1 HCVcc-Cre infection, luciferase reporter, 44 h. Potency, µM (doses to about 41.8 µM), for inactives: top-dose activity change, negative = inhibition, usual class: inhibitors. 3.4% of 340,000 active. AID 651820; active = well fitted inhibition curve with a large enough effect; inconclusive = small, poorly fitted or top-dose-only effect, or another doubt; inactive = no such curve, though single readings can be large or run the other way; note: potency is the fitted concentration of half-maximal effect
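A cell-based infection assay in which seeded cells (1,000 per well) receive test compound after 4 h, are inoculated with HCVcc-Cre at approximately 0.5 moi, and are incubated 44 h before luminescence detection.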
* hit, by the source's call; u = inconclusive; x = no result given; + = active, no number; [ ] = remark or other dose. % is set by controls: 0 for no effect and ±100 for the full control effect.

SMILES	Marburg entry inh	FMDV antiviral	LASV entry inh	HCMV antiviral	HCV inh
O=c1c2c3nc4ccccc4nc3n(Cc3ccccc3)c2ncn1Cc1ccco1	-13.4%	u	-29.3%	1.3	u
Cc1cc(NC(=O)COC(=O)c2cc([N+](=O)[O-])ccc2N2CCOCC2)ccc1Br	u	31.6µM*	u	-37.4	7.08µM*
CC(C)C[C@H](NC(=O)c1[nH]cnc1C(=O)N[C@@H](Cc1ccccc1)C(=O)OC(C)(C)C)C(=O)OC(C)(C)C	x	-12.8%	x	-88.5*	u
Cc1c(-c2nc(-c3ccc4c(c3)OCO4)no2)nnn1-c1ccc(C(C)C)cc1	x	-5.4%	11.6%[46.1 µM]	10.3	x
CCOCCCNC(=S)NCCCNc1nc2ccc(C)cc2cc1C#N	x	x	x	-90.6*	x
CCCOc1c(OC)cccc1C1CC(=O)Nc2cc3c(cc21)OCCO3 (stereo unspecified)	u	0.0%	u	21.2	u
CCOc1ccc(NC(=O)CCNc2c(N3CCCC3)c(=O)c2=O)cc1	u	-6.8%	0.0%	-60.9*	0.1%
COc1ccc(CC(=O)Nc2cc(S(=O)(=O)N3CCCCC3)ccc2C)cc1OC	u	u	u	-69.4*	10µM*
COc1ccccc1CN(Cc1nc2ccccc2c(=O)[nH]1)S(=O)(=O)c1ccc2ccccc2c1	u	x	u	-16.8	35.5µM*
CCO[C@@H]1OC(C(=O)NCc2nc3ccccc3[nH]2)=C[C@H](C(C)(C)C)[C@H]1CCCO	x	-28.9%	x	-79.9*	-8.6%
CCCN(CCC)c1ccc(/C=C/c2ccc3cc(OCC)ccc3n2)cc1	x	0.4%	x	u	u
CC(C)Cc1ccc(CN2CCCC(NC(=O)c3ccnn3C)C2)cc1 (stereo unspecified)	10µM*	u	u	-79.6*	11.2µM*
CCCC(C)NC(=O)CN(c1ccc2c(c1)OCCO2)S(=O)(=O)c1ccccc1 (stereo unspecified)	x	-3.8%	x	-5.2	-4.4%
CN1CCN(c2nc(Nc3cccc(C(F)(F)F)c3)nc(N3CCOCC3)n2)CC1	20.6µM*	26.8%	u	-17.6	u
COC(=O)c1cnc(Oc2ccc(NC(=O)NC(=O)c3c(F)cccc3F)cc2)cc1C(F)(F)F	-22.5%[46.1 µM]	5.1%	2.6%[46.1 µM]	10.8	18.1%
N#Cc1ccc(C2=NC(C(F)(F)F)(C(F)(F)F)c3c(n(Cc4ccco4)c(=O)[nH]c3=O)N2)cc1	-0.7%	-10.9%	14.6%	-85.1*	4.4%
CC(C)Cn1c2c(c(O)c(C(=O)Nn3c(Cc4ccccc4)nc4ccccc4c3=O)c1=O)CCCC2	0.5%	-14.1%	1.5%	-27.3	u
O=C([C@H]1[C@H](CO)[C@H]2Cn3c(cccc3=O)[C@@H]1N2C(=O)c1ccc(F)cc1)N1CCCCC1	x	x	x	13.9	x
C#CCCCO/N=C1/C[C@@H](O)[C@@H](O)[C@@H]2[C@H]3C(=O)N(c4ccc(F)cc4F)C(=O)[C@@H]3CC[C@H]12	-6.1%[14.2 µM]	x	x	x	x
NC(=S)NC(=O)/C=C/c1ccccc1	u	26.1%	-35.5%	-67.1*	u
Cc1ccc(-c2csc(NC(=O)CSc3nc4ccccc4c(=O)n3CCCN(C)C)n2)cc1	u	1.8%	u	23.7	1.41µM*
O=C1c2oc3ccc(F)cc3c(=O)c2C(c2cccc([N+](=O)[O-])c2)N1CCCN1CCOCC1 (stereo unspecified)	u	4.4%	-26.0%[46.1 µM]	1.0	x
COc1cccc2cc(C(=O)Nc3ccc(CC(=O)O)cc3)c(=O)oc12	10µM*	u	u	-72.4*	x
Cc1ccc2oc(C(=O)Nc3c(C(=O)Nc4cccc(Cl)c4)oc4ccccc34)cc(=O)c2c1	-1.1%[46.1 µM]	-4.3%	1.4%[46.1 µM]	-22.1	x
Nc1cc(S(=O)(=O)c2ccc(N3CCCCC3)c(N)c2)ccc1N1CCCCC1	x	-21.2%	x	u	x
SMILES	Marburg entry inh	FMDV antiviral	LASV entry inh	HCMV antiviral	HCV inh
O=C(O[C@H]1CC[C@@]23CCCN2C(=O)CCC[C@H]3[C@H]1Cc1ccccc1)N1CCN(c2ccccc2)CC1	x	x	x	2.7	x
COc1ccccc1-c1ccc(OCCCN2CCC(C(O)(c3ccccc3)c3ccccc3)CC2)cc1	x	x	x	-98.8*	x
CCCCOc1ccc(S(=O)(=O)Nc2cccnc2)cc1	u	x	-13.4%	-75.9*	10µM*
O=[N+]([O-])c1ccc(/C=C/c2ccc3cccc(O)c3n2)cc1	x	58.0%	x	73.7	-28.7%
COc1ccc(C2/C=C\CN(C(=O)c3ccccc3)CC(=O)N2Cc2cccc(F)c2)cc1 (stereo unspecified)	x	-0.7%	x	22.5	u
COc1ccc(CCNC(=O)Cn2c(=O)nc(-c3ccccc3F)c3cc(Cl)ccc32)cc1OC	x	23.8%	u	156.9	x
Cc1ccc(S(=O)(=O)N2CCCCC2)cc1NC(=O)c1c(-c2ccccc2)noc1C	x	-15.8%	x	16.2	10.5%
O=C(O)CCCn1cc(NC(=O)COc2ccc(F)cc2F)cn1	13.7%	3.7%	1.2%	3.8	x
CCOCCCNC(=O)/C(C#N)=C/c1ccc(-c2ccc(S(=O)(=O)N3CCOCC3)cc2)o1	u	-11.3%	u	x	u
Cc1cccn2c(=O)c(/C=C(\C#N)C(N)=O)c(N3CCN(Cc4ccc5c(c4)OCO5)CC3)nc12	-2.7%	u	-2.0%	-80.0*	u
CCOc1cccc(C2CC(=O)Nc3cc4c(cc32)OCCO4)c1 (stereo unspecified)	2.24µM*	0.0%	u	-22.5	x
O=C(Nc1ccc(Cl)c(S(=O)(=O)N2CCOCC2)c1)c1ccc(OCC2CCCO2)cc1 (stereo unspecified)	2.24µM*	7.94µM*	u	x	u
O=C(NCCN1C(=O)S/C(=C\c2ccc(OC(F)F)cc2)C1=O)C1=COCCO1	u	-13.9%	u	x	11.2µM*
Cc1nnsc1S(=O)c1ccc(Br)cc1 (stereo unspecified)	x	0.0%	x	-63.1*	-15.6%
Cc1ccccc1C(=O)N1CCC(C(=O)Nc2ccc(S(=O)(=O)N3CCCCC3)cc2)CC1	-29.9%	u	u	-8.9	12.6µM*
COc1ccc(NC(C)=O)cc1NC(=O)c1cccc(S(=O)(=O)N2CCc3ccccc32)c1	x	-24.5%	x	-0.9	10µM*
CCOC(=O)c1cnc(NCc2ccc(Cl)cc2)c2ccccc12	x	-15.7%	u	35.2	x
Cc1cc(C)c2c(CC(=O)Nc3ccc(S(=O)(=O)Nc4nc(C)cc(C)n4)cc3)coc2c1	0.2%[46.1 µM]	56.5%	5.4%[46.1 µM]	-10.7	x
O=C(COc1cccc2c1CCN(Cc1ccc(Br)cc1)C2=O)N1CCOCC1	u	u	u	-23.8	11.2µM*
S=C(NCc1ccc(Cl)cc1)Nc1ccccc1	3.5%[46.1 µM]	12.9%	11.5%	-66.5*	-28.8%
Cc1ccc(-c2csc3ncnc(OCC(=O)NC(=O)NCc4ccco4)c23)cc1	20.6µM*	u	u	-20.3	-22.9%
CCOC(=O)c1c(-c2ccc(C)o2)csc1NC(=O)CN1CCC(C(N)=O)CC1	-12.7%[46.1 µM]	u	-20.7%	-2.8	4.47µM*
CC(C)=CCC1=C(O)[C@](O)(CC=C(C)C)C(=O)C(C(=O)CC(C)C)=C1O	x	-8.9%	x	x	x
CCc1cccc(C)c1NC(=S)NCc1ccc2c(c1)cc(C)n2C	u	-12.7%	u	-91.3*	u
CC[C@H](CC[C@@H](C)[C@H]1CC[C@H]2[C@@H]3CC=C4C[C@@H](O)CC[C@]4(C)[C@H]3CC[C@]12C)C(C)C	x	-9.6%	x	x	x
